{"source": "PubChem BioAssay (NCATS)", "note": "Records with an inconclusive call do not appear. Where a call stands in place of a potency, no number is given. Active and inactive are the calls of the source. Calls come from the whole dose curve; as a rule, active = well fitted curve in the direction sought with a large enough effect; inconclusive = small, poorly fitted or top-dose-only effect, or another doubt; inactive = no such curve, though single readings can be large or run the other way.", "data": [{"target": "Thioredoxin reductase 1, cytoplasmic (Rattus norvegicus) (UniProt O89049)", "sequence (O89049 whole entry, looked up)": "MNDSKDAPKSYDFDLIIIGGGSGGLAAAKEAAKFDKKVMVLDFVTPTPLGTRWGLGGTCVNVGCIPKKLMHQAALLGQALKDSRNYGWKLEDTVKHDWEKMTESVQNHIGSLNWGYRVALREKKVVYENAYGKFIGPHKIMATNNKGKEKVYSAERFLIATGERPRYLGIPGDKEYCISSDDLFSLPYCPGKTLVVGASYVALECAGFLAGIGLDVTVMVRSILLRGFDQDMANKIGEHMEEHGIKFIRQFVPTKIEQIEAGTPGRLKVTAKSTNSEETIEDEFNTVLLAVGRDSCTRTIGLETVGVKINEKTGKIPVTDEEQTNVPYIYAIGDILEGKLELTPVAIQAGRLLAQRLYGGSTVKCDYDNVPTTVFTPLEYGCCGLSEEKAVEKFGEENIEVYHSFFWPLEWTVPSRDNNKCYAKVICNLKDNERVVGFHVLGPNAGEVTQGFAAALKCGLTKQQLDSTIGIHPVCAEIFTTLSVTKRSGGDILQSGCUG", "test": "qHTS Assay for Substrates of Mammalian Selenoprotein Thioredoxin Reductase 1 (TrxR1) (AID 488772);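 note: a drop in NADPH fluorescence below the no-compound background marks a TrxR1 substrate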", "conditions": "purified TrxR1, NADPH consumption substrate assay; series mostly up to 57.1 µM", "source_text": "The selenoprotein thioredoxin reductase (TrxR; EC 1.8.1.9) is a FAD containing homodimeric pyridine nucleotide-disulfide oxidoreductase with many cellular roles. Together with NADPH and its prime substrate thioredoxin (Trx), the enzyme forms the core of the Trx system. The mammalian Trx system exerts a wide spectrum of functions including redox regulation, antioxidant defense, regulation of transcription factors as well as support of cell growth and replication. Many of these functions involve the reduction of Trx, which may subsequently reduce a number of different substrates including ribonucleotide reductase, peroxiredoxins or NFkB. Mammalian TrxR itself also has a broad substrate specificity, reducing both protein and non-protein substrates, including low molecular weight compounds such as dehydroascorbate, lipoic acid, ubiquinone, and juglone. In addition, several drugs in clinical use for anticancer treatment are indeed known to target TrxR1.\nThis BioAssay is a validation of an NADPH fluorescence-based, dual-purpose qHTS rTrxR1 assay designed to find potential inhibitors and substrates of rTrxR1. For this particular BioAssay, actives are potential substrates. See related BioAssay for inhibitors data deposition.\nAssay protocol: 2 uL of reagents (buffer in column 4 as negative control and 90 nM rTrxR1 in columns 1-3 and 5-48) were dispensed into Greiner black solid-bottom 1,536-well assay plates, followed by 1 uL of NADPH (400 uM final concentration) to each well. The plates were centrifuged at 1000 rpm for 15 seconds and subsequently incubated for 5 min at room temperature (~22 deg C) to allow for rTrxR1 reduction. Compounds (23 nL) were then transferred via Kalypsys pin tool equipped with 1536-pin array (10 nL slotted pins, V&P Scientific, San Diego, CA). In addition, a duplicate 2-fold serial dilution of the control compounds auranofin, a known gold-based TrxR1 inhibitor, and juglone (5-hydroxy-1,4-naphthoquinone), a natural TrxR1 substrate, were pin-transferred to columns 2 and 3, respectively. After incubation for 15 min at room temperature (~22 deg C), 1 uL of selenite (400 uM final concentration) were dispensed to each well. The plate was immediately transferred to a ViewLux high-throughput CCD imager (PerkinElmer), wherein kinetic measurements of NADPH fluorescence (Ex 340 nm, Em 450 nm) were acquired (8 minute kinetic read, see Table 1). Read 1 was utilized to assess the capacity of a compound to serve as an rTrxR1 substrate, i.e. a decrease in NADPH fluorescence compared to the no-compound background is an indication of a substrate behavior for that particular compound. For inhibitory activity of a compound, delta values, computed as the difference in fluorescence intensity between the first and last reads of an 8-minute time kinetic window, were used. All reagents were diluted in an assay buffer consisting of 50 mM Tris-HCl, pH 7.5, 2 mM EDTA, and 0.01% Tween-20.\nThroughout the screen, reagent bottle and all liquid lines were made light-tight to minimize reagent degradation. All screening operations were performed on a fully integrated robotic system (Kalypsys, San Diego, CA) containing one RX-130 and two RX-90 anthropomorphic robotic arms (Staubli, Duncan, SC). Library plates were screened starting from the lowest and proceeding to the highest concentration, and a 'double-pinning' step of the highest concentration was required to access higher concentrations of compounds. Vehicle-only plates, with DMSO being pin-transferred to the columns 5-48, were inserted uniformly at the beginning and the end of each library in order to monitor and record any shifts in the background, which can be affected by reagent dispensers or loss in enzyme activity over time. Screening data were corrected, normalized, and concentration-effect relationships were derived by using publicly-available curve fitting algorithms developed in-house (http://ncgc.nih.gov/pub/openhts).", "values": [{"smiles": "Oc1cc(O)cc(/C=C/c2ccc(O)c(O)c2)c1", "Potency": "inactive"}, {"smiles": "COc1ccccc1N1CCN(CCCCNS(=O)(=O)c2cccc3c(N(C)C)cccc23)CC1", "Potency": "inactive"}, {"smiles": "Fc1ccc(C(OCCCc2cnc[nH]2)c2ccc(F)cc2)cc1", "Potency": "inactive"}, {"smiles": "S=C(S)OC1CC2CC1C1CCCC21", "note": "(stereo not given)", "Potency": "inactive"}, {"smiles": "CC12C(=O)OC(=O)C1(C)C1CCC2O1", "note": "(stereo not given)", "Potency": "inactive"}, {"smiles": "COC(=O)c1c(C)[nH]c(C)c1C(=O)c1ccccc1Cc1ccccc1", "Potency": "inactive"}, {"smiles": "CC(=O)N[C@H](C(=O)O)C(C)(C)SN=O", "Potency": "inactive"}, {"smiles": "O=c1[nH]c2cc([N+](=O)[O-])c([N+](=O)[O-])cc2[nH]c1=O", "Potency": "inactive"}, {"smiles": "N#C/C(=C\\c1ccc(-c2cc(Cl)ccc2Cl)o1)C(=O)Nc1cccc2ncccc12", "Potency": "inactive"}, {"smiles": "CCC1C(=O)OCC1Cc1cncn1C", "note": "(stereo not given)", "Potency": "inactive"}, {"smiles": "CN(C)CCCO[C@@H]1[C@H]2OC(C)(C)O[C@H]2O[C@@H]1[C@H](O)CO", "Potency": "inactive"}, {"smiles": "COc1ccc2c(c1)CCC1C2CC[C@@]2(C)C1CC[C@@H]2NCCCCCCN1C(=O)CCC1=O", "note": "(stereo not given in full)", "Potency": "inactive"}, {"smiles": "NC(=S)NCCC[C@H](N)C(=O)O", "Potency": "inactive"}, {"smiles": "CN1CCc2ccccc2Cc2[nH]c3ccccc3c2CC1", "Potency": "inactive"}, {"smiles": "CCCCCCCC/C=C\\CCCCCCCC(=O)NCCO", "Potency": "inactive"}, {"smiles": "Oc1cc2c(cc1O)CN(C(=S)NCCc1ccc(Cl)cc1)CCC2", "Potency": "inactive"}, {"smiles": "NC(=S)c1ccc[n+]([C@@H]2O[C@@H](COP(=O)([O-])OP(=O)(O)OC[C@H]3O[C@@H](n4cnc5c(N)ncnc54)[C@H](OP(=O)(O)O)[C@@H]3O)C(O)C2O)c1", "note": "(stereo not given in full)", "Potency": "inactive"}, {"smiles": "COC1=C(OC)C(=O)c2ccccc2C1=O", "Potency": "inactive"}, {"smiles": "CNC(=O)[C@H]1O[C@@H](n2cnc3c(NCc4ccc(N)cc4)ncnc32)[C@H](O)[C@@H]1O", "Potency": "inactive"}, {"smiles": "CN(C)CCC(c1ccc(Cl)cc1)c1ccccn1", "note": "(stereo not given)", "Potency": "inactive"}, {"smiles": "O=C1NC(=O)/C(=C/c2ccc(-c3ccc(F)cc3O)o2)S1", "Potency": "inactive"}, {"smiles": "CCCn1c(=O)c2[nH]c(-c3ccc(OCC(=O)NCCN)cc3)nc2n(CCC)c1=O", "Potency": "inactive"}, {"smiles": "CN(C)C(N)=NCCC[C@H](N)C(=O)O", "Potency": "inactive"}, {"smiles": "CCCN(CC1CC1)c1nc(C)nc(Nc2c(Cl)cc(Cl)cc2Cl)c1Cl", "Potency": "inactive"}, {"smiles": "O=C(c1ccc(OCCCc2cnc[nH]2)cc1)C1CC1", "Potency": "inactive"}, {"smiles": "COc1cccc(C(=O)NCCN2CCN(c3ccc(Cl)cc3)CC2)c1", "Potency": "inactive"}, {"smiles": "NC(=O)C(=O)O", "Potency": "inactive"}, {"smiles": "CCCCN1CCC(n2c(=O)[nH]c3ccccc32)CC1", "Potency": "inactive"}, {"smiles": "c1ccc(-c2ccccn2)nc1", "Potency": "inactive"}, {"smiles": "CC(C)ON([C@@H](C(=O)NO)C(C)C)S(=O)(=O)c1ccc(-c2ccccc2)cc1", "Potency": "inactive"}, {"smiles": "O=S(=O)(c1cccc2c(I)cccc12)N1CCCNCC1", "Potency": "inactive"}, {"smiles": "O=C1NC(O)=NC1(c1ccccc1)c1ccccc1", "Potency": "inactive"}, {"smiles": "OC[C@H]1O[C@@H](n2cnc3c(Nc4ccccc4)ncnc32)[C@H](O)[C@@H]1O", "Potency": "inactive"}, {"smiles": "N=C(N)SCCc1ccc(CCSC(=N)N)cc1", "Potency": "inactive"}, {"smiles": "CC(N)C(=O)OC(C)(C)Cc1ccc(Cl)cc1", "note": "(stereo not given)", "Potency": "inactive"}, {"smiles": "O=C(O)CNC(=O)C(CS)Cc1ccccc1", "note": "(stereo not given)", "Potency": "inactive"}, {"smiles": "CCc1c(C(=O)NCCc2ccc(N3CCCCC3)cc2)[nH]c2ccc(Cl)cc12", "Potency": "inactive"}, {"smiles": "O=C(O)/C=C/C(O)c1ccc(Cl)cc1", "note": "(stereo not given)", "Potency": "inactive"}, {"smiles": "NC(=O)C1=CN(C2OC(COP(=O)(O)OP(=O)(O)OC[C@H]3O[C@@H](n4cnc5c(N)ncnc54)[C@H](OP(=O)(O)O)[C@@H]3O)C(O)C2O)C=CC1", "note": "(stereo not given in full)", "Potency": "inactive"}, {"smiles": "O=C(O)c1cc(=O)c2ccccc2[nH]1", "Potency": "inactive"}]}]}
